Reference: PubChem BioAssay (NCI)
This is part of a sample that, as a whole, favours compounds with a hit. Of some 79,000 tested, about 15% had one in any assay. Unmarked numbers belong to inactive results. Rule as the data show it: active = growth inhibition above about 70%; inactive = the rest.

Experiment: NCI Yeast Anticancer Drug Screen. Data for the cln2 rad14 strain (AID 165);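 also: 0% = growth equal to vehicle treated cultures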
Conditions: S. cerevisiae cln2 rad14 strain, at 50.0 µM, active compounds read high
Procedure, shortened: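 Test compounds were added to cln2 rad14 yeast cultures; inhibition of growth was then determined by comparison with vehicle treatment.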

Row | Compound | growth inhibition
1 | CCCC(=O)Nc1cc(C(=O)N2C[C@@H]3C[C@]34C2=CC(=O)c2[nH]cc(C)c24)n(COC)c1 | 10.1%
2 | COC(=O)CCSCCC(=O)OC | -8.2%
3 | C/C(=N/NC(=S)Nc1cccc(Cl)c1)c1cccc(/C(C)=N\NC(=S)Nc2cccc(Cl)c2)n1 | 20.3%
4 | COc1ccc(C/C=N/Nc2ccc([N+](=O)[O-])cc2[N+](=O)[O-])cc1OC | 3.45%
5 | COC(=O)c1ccc(/C=C2\CCc3ccccc3C2=O)cc1 | 12.5%
6 | O=c1c2cc3c(=O)n(O)c(=O)c3cc2c(=O)n1O | 6.75%
7 | O=C1C(O)=CC(=C(c2ccccc2)c2ccccc2)c2cc(Br)ccc21 | 8.9%
8 | COc1ccc2nc(-c3ccc(F)cc3)cc(C(=O)O)c2c1 | 16.9%
9 | CCCCCC(CN(C)C)C(=O)CC(SCC)c1ccccc1 (stereo not given) | 1.05%
10 | C[P+]1(CCc2ccc(Cl)cc2)CC=CC1 | -18.9%
11 | CC1(O)CC2(O)C=CC3=C(C(=O)c4cccc(O)c4C3=O)C2(O)C(=O)C1O (stereo not given) | 15.8%
12 | CCN(CC)C(=O)CC(C)(C)O | -0.9%
13 | O=C(Cc1ccccc1)NN1C(=O)/C(=C\c2ccc(O)cc2)SC1=Nc1ccccc1 | 4.4%
14 | C=CCC1CCC/C1=N\O (stereo not given) | -12.2%
15 | N#CCc1nc(-c2ccccc2)n[nH]1 | 5.6%
16 | OC12C=CC(CCCC1)O2 (stereo not given) | 3.2%
17 | CCCCCCCC(=O)NC(O)C(Cl)(Cl)C(C)Cl (stereo not given) | -21.4%
18 | CCCCCCCCCCCCC1CC(=O)OC1=O (stereo not given) | 18.1%
19 | CCCC(CCC(C)=O)[N+](=O)[O-] (stereo not given) | -14.2%
20 | O=c1c2cnc3cc(Cl)ccc3c2[nH]n1-c1ccc(Cl)cc1 | -2.55%

Row | Compound | growth inhibition
21 | C=C(C)c1ccc(B2Nc3ccccc3N2)cc1 | 18.8%
22 | COC(=O)C1C(O)C(C)C(O)OC1C(C)C(O)C(C)/C=C\C=C(/C)C(=O)Nc1c(C)c(OC(C)=O)c2c(c1O)C(=O)C(C)=C1OCOC(/C(C)=C/C(C)=O)=C12 (stereo not given) | 13.4%
23 | CCOC(=O)Cc1c(Cc2[nH]c(C(=O)OCc3ccccc3)c(CC(=O)OCC)c2CC(=O)OCC)[nH]c(C(=O)OCc2ccccc2)c1CC(=O)OCC | -3.1%
24 | NC(=O)c1ccccc1C(N)=O | 30.7%
25 | CC1(C)CC(OP(=O)(c2ccccc2)c2ccccc2)CC(C)(C)N1O | 3.1%
26 | O=C1c2c(c3c4ccccc4[nH]c3c3[nH]c4ccccc4c23)C(=O)N1Cc1ccccc1 | -6.6%
27 | O=C(CP(c1ccccc1)c1ccccc1)c1cccc(C(=O)CP(c2ccccc2)c2ccccc2)c1 | -8.6%
28 | O=C(NO)c1c(F)c(F)c(C(=O)NO)c(F)c1F | 11%
29 | NCCCCC(N)C(=O)O.[Cu+2] (stereo not given) | -6%
30 | Cc1cccc(C2=C/C(=C(\SS/C(C(=O)c3ccc(OCC(=O)O)c(Cl)c3Cl)=C3\C=C(c4cccc(C)c4)SS3)C(=O)c3ccc(OCC(=O)O)c(Cl)c3Cl)SS2)c1 | 1.95%
31 | Cc1ccc(N=Cc2cccs2)c(Br)c1 | 6.4%
32 | Cc1ccccc1NC(=O)/C=C\C(=O)O | 10.1%
33 | CN1C/C(=C\c2ccco2)c2nc(N)nc(-c3ccco3)c2C1 | 35.5%
34 | COc1cc(CC(=O)O)c(Br)cc1C | 0.05%
35 | CCCCCCCCCO/N=C\c1c2c(O)c3c(O)c(C)c4c(c3c1O)C(=O)C(C)(O/C=C\C(OC)C(C)C(OC(C)=O)C(C)C(O)C(C)C(O)C(C)/C=C\C=C(\C)C(=O)N2)O4 (stereo not given) | -13.9%
36 | O=C(Cc1ccccc1C(=O)O)c1ccccc1 | -24.4%
37 | CCOC(=O)NCc1ccccc1 | 2.6%
38 | CCc1ccccc1NOC | -7.15%
39 | NC(CCC(=O)NC(CSSCCCCS(=O)O)C(=O)NCC(=O)O)C(=O)O (stereo not given) | -10.2%
40 | CCN(CC)CCC1CCNCC1 | 15.8%

Experiment: NCI Yeast Anticancer Drug Screen. Data for the bub3 strain (AID 167)
Conditions: S. cerevisiae bub3 mutant strain, at 50.0 µM, active compounds read high
Procedure, shortened: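 Readout: yeast growth inhibition, expressed relative to vehicle-only wells. The test organism is a mutant strain from a panel with lesions in DNA repair or checkpoint genes.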

Row | Compound | growth inhibition
41 | CCCC(=O)Nc1cc(C(=O)N2C[C@@H]3C[C@]34C2=CC(=O)c2[nH]cc(C)c24)n(COC)c1 | 8.9%
42 | COC(=O)CCSCCC(=O)OC | 1.75%
43 | C/C(=N/NC(=S)Nc1cccc(Cl)c1)c1cccc(/C(C)=N\NC(=S)Nc2cccc(Cl)c2)n1 | 62.4%
44 | COc1ccc(C/C=N/Nc2ccc([N+](=O)[O-])cc2[N+](=O)[O-])cc1OC | -6.3%
45 | COC(=O)c1ccc(/C=C2\CCc3ccccc3C2=O)cc1 | 14.2%
46 | O=c1c2cc3c(=O)n(O)c(=O)c3cc2c(=O)n1O | 3.25%
47 | O=C1C(O)=CC(=C(c2ccccc2)c2ccccc2)c2cc(Br)ccc21 | 11.4%
48 | COc1ccc2nc(-c3ccc(F)cc3)cc(C(=O)O)c2c1 | 10.2%
49 | CCCCCC(CN(C)C)C(=O)CC(SCC)c1ccccc1 (stereo not given) | 18.6%
50 | C[P+]1(CCc2ccc(Cl)cc2)CC=CC1 | 0.2%
51 | CC1(O)CC2(O)C=CC3=C(C(=O)c4cccc(O)c4C3=O)C2(O)C(=O)C1O (stereo not given) | 22.9%
52 | CCN(CC)C(=O)CC(C)(C)O | 6.15%
53 | O=C(Cc1ccccc1)NN1C(=O)/C(=C\c2ccc(O)cc2)SC1=Nc1ccccc1 | -9.75%
54 | C=CCC1CCC/C1=N\O (stereo not given) | -3.15%
55 | N#CCc1nc(-c2ccccc2)n[nH]1 | 4.5%
56 | OC12C=CC(CCCC1)O2 (stereo not given) | 10.3%
57 | CCCCCCCC(=O)NC(O)C(Cl)(Cl)C(C)Cl (stereo not given) | -1.55%
58 | CCCCCCCCCCCCC1CC(=O)OC1=O (stereo not given) | 32.5%
59 | CCCC(CCC(C)=O)[N+](=O)[O-] (stereo not given) | 1%
60 | O=c1c2cnc3cc(Cl)ccc3c2[nH]n1-c1ccc(Cl)cc1 | 2.75%

Row | Compound | growth inhibition
61 | C=C(C)c1ccc(B2Nc3ccccc3N2)cc1 | 40.8%
62 | COC(=O)C1C(O)C(C)C(O)OC1C(C)C(O)C(C)/C=C\C=C(/C)C(=O)Nc1c(C)c(OC(C)=O)c2c(c1O)C(=O)C(C)=C1OCOC(/C(C)=C/C(C)=O)=C12 (stereo not given) | 14%
63 | CCOC(=O)Cc1c(Cc2[nH]c(C(=O)OCc3ccccc3)c(CC(=O)OCC)c2CC(=O)OCC)[nH]c(C(=O)OCc2ccccc2)c1CC(=O)OCC | -3.35%
64 | NC(=O)c1ccccc1C(N)=O | -11.8%
65 | CC1(C)CC(OP(=O)(c2ccccc2)c2ccccc2)CC(C)(C)N1O | 13.3%
66 | O=C1c2c(c3c4ccccc4[nH]c3c3[nH]c4ccccc4c23)C(=O)N1Cc1ccccc1 | -5.45%
67 | O=C(CP(c1ccccc1)c1ccccc1)c1cccc(C(=O)CP(c2ccccc2)c2ccccc2)c1 | -14.3%
68 | O=C(NO)c1c(F)c(F)c(C(=O)NO)c(F)c1F | 9.65%
69 | NCCCCC(N)C(=O)O.[Cu+2] (stereo not given) | -11.8%
70 | Cc1cccc(C2=C/C(=C(\SS/C(C(=O)c3ccc(OCC(=O)O)c(Cl)c3Cl)=C3\C=C(c4cccc(C)c4)SS3)C(=O)c3ccc(OCC(=O)O)c(Cl)c3Cl)SS2)c1 | -5.15%
71 | Cc1ccc(N=Cc2cccs2)c(Br)c1 | -0.95%
72 | Cc1ccccc1NC(=O)/C=C\C(=O)O | -14.4%
73 | CN1C/C(=C\c2ccco2)c2nc(N)nc(-c3ccco3)c2C1 | 6.85%
74 | COc1cc(CC(=O)O)c(Br)cc1C | -0.85%
75 | CCCCCCCCCO/N=C\c1c2c(O)c3c(O)c(C)c4c(c3c1O)C(=O)C(C)(O/C=C\C(OC)C(C)C(OC(C)=O)C(C)C(O)C(C)C(O)C(C)/C=C\C=C(\C)C(=O)N2)O4 (stereo not given) | -6.6%
76 | O=C(Cc1ccccc1C(=O)O)c1ccccc1 | -25.1%
77 | CCOC(=O)NCc1ccccc1 | -6.35%
78 | CCc1ccccc1NOC | 8.45%
79 | NC(CCC(=O)NC(CSSCCCCS(=O)O)C(=O)NCC(=O)O)C(=O)O (stereo not given) | 14.2%
80 | CCN(CC)CCC1CCNCC1 | -3.9%
